Reference: the supplement of paper PMC3484114
± gives the standard deviation.

These compounds were tested on OVCAR-3-derived ovarian cancer stem-like cells (spheroids) (assay: cell growth relative to untreated control; higher = more growth (less inhibition)). Conditions: 2.29 µM; 96 h.
Summary of the method: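 OVCAR-3 spheroid-derived stem-like cells were trypsin-dissociated, seeded at 50,000 cells/mL in stem cell medium in ultra-low attachment 96-well plates and preincubated 24 h. Compounds were then added at 2.29 uM for 96 h at 37°C, 5% CO2, in 4 replicate wells. Viability was read as TOX8 resazurin fluorescence (ex 560/em 590 nm) after 4 h. Percent growth was calculated relative to untreated wells after blank subtraction and Grubbs outlier removal.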

Compound | cell growth [%]
O=C1N[C@@H]2C(=C[C@H](O)[C@@H](O)[C@H]2O)c2cc3c(c(O)c21)OCO3 | 111 ± 17
CC(C)c1oc(=O)cc2c1[C@@H](O)[C@H]1OC(=O)[C@@]3(C)[C@@H](O)[C@H]4O[C@H]4[C@@]2(C)[C@@H]13 | 62.6 ± 32
C[n+]1ccc(-c2cc[n+](C)cc2)cc1 | 101 ± 11
CC(/C=N/N=C(N)N)=N\N=C(N)N | 70.6 ± 16
CC[C@](C)(O)C(=O)O[C@H]1C(=O)O[C@@H]2C[C@H]3C(C)=C[C@H](O)[C@@H](O)[C@]3(C)[C@H]3[C@@]4(O)OC[C@]32[C@@H]1[C@@H](C)[C@H]4O | 138 ± 54
C1COCCN1.S=C(S)N1CCOCC1 | 63.4 ± 11
O=C1N[C@@H]2C(=C[C@H](O)[C@@H](O)[C@H]2O)c2cc3c(cc21)OCO3 | 31.7 ± 7.1
C/C(=N\N=C(/[Se])N1CC2CCC(CC2)C1)c1ccccn1 | 7.7 ± 2.4
CC[C@@]1(O)C[C@H](O[C@H]2C[C@H](N(C)C)[C@H](O)[C@H](C)O2)c2c(cc3c(c2O)C(=O)c2c(O)ccc(O)c2C3=O)[C@H]1C(=O)OC | 50.3 ± 31
C=C(C)C(=O)OC1CCC2(C)C(CCC3C2CCC2(C)C(c4ccc(=O)oc4)CC4OC432)C1 (configuration not stated) | 92.2 ± 18
CC12CCC3C(CCC4CC(OC(=O)Cc5ccc(N(CCCl)CCCl)cc5)CCC43C)C1CCC(=O)N2 (configuration not stated) | 52.8 ± 15
CC(C)(Br)C(=O)C(Br)Br | 88.9 ± 28
Cn1c(=O)[nH]c2nncnc2c1=O | 92.3 ± 13
CC1=C2C(=CC(C)(C)[C@@H]2O)C(=O)[C@](C)(O)C12CC2 | 20.3 ± 2.4
Cc1cc2c(C(C)C)c(O)c(O)c(C=O)c2c(O)c1-c1c(C)cc2c(C(C)C)c(O)c(O)c(C=O)c2c1O | 86 ± 61
CCCNC1=C(C)C(=O)C2=C(C1=O)[C@H](COC(N)=O)[C@]1(OC)[C@@H]3N[C@@H]3CN21 | 60.4 ± 24
N#Cc1cn([C@@H]2O[C@H](CO)[C@@H](O)[C@H]2O)c2ncnc(N)c12 | 8.9 ± 3.4
